The values that follow come from PubChem BioAssay (NCATS).

Results filed as inconclusive are left out. The source made the active and inactive calls. Calls come from the whole dose curve; as a rule, active = well fitted inhibition curve with a large enough effect; inconclusive = small, poorly fitted or top-dose-only effect; inactive = flat fitted curve, though single readings scatter. *1 amine or outer side, *2 acyl side, *3 side chain or, on linkers, in order; H or OH if unused. Where a SMILES comes first, the peptide text is derived from it. Bridges are numbered along the chain shown (N, C = ends). [ ]: non-standard residue; d: D form. The star is where a group is joined. ξ: configuration not given here. ξhTyr(3S-OH,4S-OH,3'-OSO3H) = NC(C(=O)O)[C@H](O)[C@@H](O)c1ccc(O)c(OS(=O)(=O)O)c1; Orn(4R-OH,5R-OH) = O=C([C@H](C[C@@H](O)[C@@H](O)N[*:3])N[*:1])[*:2]; X2 = CCCCCOc1ccc(-c2cc(-c3ccc(C(=O)*)cc3)no2)cc1; X3 = C[C@H]1CN([*:1])C(C(=O)[*:2])[C@H]1O; ξGln(3R-OH) = NC(=O)C[C@@H](O)C(N)C(=O)O; ξPro(4R-OH) = O=C(O)C1C[C@@H](O)CN1; ξThr(3R) = C[C@@H](O)C(N)C(=O)O
% is set by controls: 0 for no effect and ±100 for the full control effect; potency is the fitted concentration of half-maximal effect.

The assay concerns HEK293. Nature of the assay: Cytotoxic Profiling of Annotated Libraries Using Quantitative High-Throughput Screening (AID 1296008). Note: nearly all actives have a fitted effect of over 60% in size. The note with it: Five cell lines viability, CellTiter-Glo ATP luminescence, 48-72 h; max response: active compounds read low. In a few lines: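 Cells exposed to compounds for 48 or 72 hr at 37 degrees Celsius. Viability read as ATP-coupled luminescence with CellTiter-Glo after 10 min at room temperature.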
A general note: In ATP-based viability assays light output follows the ATP content of the culture.
As to `C[C@@H]1O[C@@H](O[C@H]2[C@H](O[C@H]3[C@H](O[C@H]4CC[C@@]5(C)C(CC[C@]6(C)C5CC=C5[C@@H]7CC(C)(C)C[C@@H](O)[C@]7(C)CC[C@]56C)[C@@]4(C)CO)O[C@H](C(=O)O)[C@@H](O)[C@@H]3O)O[C@H](CO)[C@H](O)[C@@H]2O)[C@H](O)[C@H](O)[C@H]1O` (some centres undefined), the max response was -3.77% (inactive).

Consider `OC[C@@]1(O)CO[C@@H](OC[C@H]2O[C@@H](OCc3ccccc3)[C@H](O)[C@@H](O)[C@@H]2O)[C@@H]1O`, for which the max response is 2.46% (inactive).

Take `COc1ccc2c(c1)C=C1Cn3c-2c(C2CCCCC2)c2ccc(cc23)C(=O)NS(=O)(=O)N(C)CCOCCN(C)C1=O`: the max response was -78% (inactive).

In the case of `CCNC(=O)C1CC(F)(c2ccc(CN3CCCC3)c(F)c2)C1` (centres undefined), the max response was -0.849% (inactive).

Take `CCC(=O)N1CCc2cc(OC)c(O)cc2C1`: the max response is -5.69% (inactive).

For `O=C(Cc1ccc(Cl)cc1)Nc1cnccc1C(=O)O`, the max response was 4.18% (inactive).

`O=C(O)C(Cc1ccccc1)NC(=O)C1CCCN1` (stereo not drawn) (H-Pro-Phe-OH; configuration not given here): the max response is 0.403% (inactive).

Turning to `COc1c(C)c(OCC(O)C(C)(C)O)cc2c1CNC2=O` (centres undefined), the max response was -3.96% (inactive).

With `Cc1c(O)cc2c(c1O)COC1(O)CCCOC21` (centres undefined), the max response was -1.54% (inactive).

As for `C[C@H]1[C@H](C)CC[C@]2(C(=O)OC3OC(CO)C(O)C(O)C3O)CC[C@]3(C(=O)O)C(=CCC4[C@@]5(C)CC[C@H](O[C@@H]6O[C@@H](C)[C@H](OC7OC(CO)C(O)C(O)C7O)[C@@H](O)[C@H]6O)C(C)(C)C5CC[C@]43C)[C@H]12` (some centres undefined), the max response was 2.35% (inactive).

For `COc1cc(C(C)=O)ccc1O[C@@H]1O[C@H](CO[C@@H]2OC[C@@H](O)[C@H](O)[C@H]2O)[C@@H](O)[C@H](O)[C@H]1O`, the max response was -0.597% (inactive).

For `COC(=O)c1[nH]c(=O)c2ccccc2c1-c1ccc[nH]1`, the Potency is 20.6 µM (active).

For `C=C1C2(C)CC3C4(C)OC(C5OC56C4=CC(=O)OC6(C)C)C3(C)C13C(=O)OC(C)C3(O)C2=O` (centres undefined), the max response was -4.51% (inactive).

As to `O=C(O)Cn1nnc(-c2ccc(CN(CCCCOc3ccc(CN4CCCC4)cc3)CCc3ccccc3)cc2)n1`, the max response is -0.898% (inactive).

Turning to `CC1CC2OCC3(O)CCC(O)C(C14CC(c1ccoc1)OC4=O)C23CO` (centres undefined), the max response was -3.58% (inactive).

With `C=C(C(=O)O)[C@@H]1CC[C@H](C)[C@@H]2CC(=O)C(C)=C2C1`, the max response was 3.15% (inactive).

Regarding `O=C(Cn1c2ccccc2c2nc3n(c(=O)c21)CCS3)N1CCCC1`, the max response was -15.3% (inactive).

Regarding `O=C(O)c1ccc(NC(=O)[C@H](CC2CCCC2)n2cnc(C(F)(F)F)c2)nc1`, the max response was -11% (inactive).

Regarding `COC(=O)[C@H](Cc1ccc([N+](=O)[O-])cc1)NC(=O)c1cccc2ccccc12`, the compound was called inactive.

With `CC(=O)OCC1=CCC2C(C)(C)CCCC2(C)C12CCC(C)(CC(=O)O)O2` (centres undefined), the max response is -0.588% (inactive).

Consider `COc1cc(C(CO)C(OC2OC(CO)C(O)C(O)C2O)c2ccc(O)c(OC)c2)ccc1O` (centres undefined), for which the max response was -2.64% (inactive).

Turning to `CCOC(=O)C1=C(N)Oc2ccc(Cl)cc2C1C(C#N)C(=O)OCC` (centres undefined), the max response was 1.25% (inactive).

With `O=C(O)CC1CCC(c2ccc(-c3ccc(Nc4ccc(C(F)(F)F)nc4)cn3)cc2)CC1` (centres undefined), the max response is -8.47% (inactive).

Take `COC(=O)[C@@H](NC(=O)[C@H](CC(C)C)NC(=O)N(Cc1ccccc1)C[C@@H](O)[C@H](Cc1ccccc1)NC(=O)OC(C)(C)C)C(C)C`: the max response is 0.117% (inactive).

As for `CC(O)C(O)/C=C/C=C/C(=O)O[C@@H]1C=C(C(=O)O)[C@](O)(CO)[C@@]2(C)CCCC(C)(C)[C@H]12` (some centres undefined), the max response is -10.2% (inactive).

As for `CCCCCOc1ccc(-c2cc(-c3ccc(C(=O)N[C@H]4C[C@@H](O)[C@@H](O)NC(=O)C5[C@@H](O)[C@@H](C)CN5C(=O)C([C@H](O)CC(N)=O)NC(=O)C([C@H](O)[C@@H](O)c5ccc(O)c(OS(=O)(=O)O)c5)NC(=O)C5C[C@@H](O)CN5C(=O)C([C@@H](C)O)NC4=O)cc3)no2)cc1` (stereo partly drawn) (X2-[Orn(4R-OH,5R-OH)][ξThr(3R)][ξPro(4R-OH)][ξhTyr(3S-OH,4S-OH,3'-OSO3H)][ξGln(3R-OH)][X3]; lactam 1-C), the max response was -7.85% (inactive).

Take `CC(C)=C1CC2C(CCC2(C)O)C(C)(O)CC1=O` (centres undefined): the max response was -3.11% (inactive).

Turning to `C[C@]1(OC(=O)/C=C/c2ccc(O)cc2)C[C@@H](O)[C@]2(O)C=CO[C@@H](O[C@@H]3O[C@H](CO)[C@@H](O)[C@H](O)[C@H]3O)C12` (some centres undefined), the max response is -2.23% (inactive).

Take `Cc1cc(-n2c(=O)[nH]c(=O)n(C)c2=O)ccc1Oc1ccc(SC(F)(F)F)cc1`: the max response is 4.1% (inactive).

Consider `C/C=C/C=C/C=C/C(=O)OC1C=C2C(O)OC(=O)[C@]2(O)[C@@]2(C)CCCC(C)(C)[C@H]12` (some centres undefined), for which the max response is 4.05% (inactive).

Consider `O=C(/C=C/c1ccc(O)cc1)OC[C@H]1O[C@@H](O/C(=C\c2ccccc2)C(=O)O)[C@H](O)[C@@H](O)[C@@H]1O`, for which the max response was -7.06% (inactive).

Turning to `C=C(CO)C(=O)O[C@H]1C[C@@]23O[C@@H]2CC/C(=C/[C@H]2OC(=O)C(=C)[C@H]12)CO[C@H]3O`, the max response was -24.8% (inactive).

On to `CC(C)CC(c1c(O)c(C=O)c(O)c(C=O)c1O)C1CCC(C)(O)C2CC(C(C)(C)O)CCC12C` (centres undefined), for which the max response is -7.48% (inactive).

Take `COC(=O)C1=COC(OC2OC(CO)C(O)C(O)C2O)C2C(C)C(OC(C)=O)C(OC(=O)c3ccccc3)C12` (centres undefined): the max response is -48.1% (inactive).

`C=C1CCC2C(C)(C(=O)OC)CCCC2(C)C1CCC1=CCOC1=O` (centres undefined): the max response was 2.4% (inactive).

As for `Cc1cc(CNC(=O)c2cc(C(=O)NCc3ccc(F)c(C)c3)ncn2)ccc1F`, the max response is 1.88% (inactive).

With `Cc1occc1C(=O)n1ccnc1`, the max response was 0.475% (inactive).

With `O=C(O)C1(c2ccc(-c3ccc(Cl)c(Cl)c3)c(F)c2)CC1`, the max response was -11.7% (inactive).

As to `CC(=O)OC[C@]12[C@H](OC(C)=O)[C@H](OC(=O)c3ccccc3)[C@@H]3[C@@H](OC(C)=O)[C@]1(OC3(C)C)[C@H](C)C[C@H](OC(=O)c1ccccc1)[C@@H]2OC(=O)c1ccccc1`, the max response was -0.732% (inactive).
